# Inconclusive results are not listed. A number with no mark means an inactive call. This is one part of the list. Entries that show only a call come without a potency. The source made the active and inactive calls. Calls follow the shape of the dose curve; as a rule, active = well fitted curve in the direction sought with a large enough effect; inconclusive = small, poorly fitted or top-dose-only effect, or another doubt; inactive = no such curve, though single readings can be large; an effect the other way counts as inactive or inconclusive.
# Experiments:
# [1] = target: Rap guanine nucleotide exchange factor 3 (Homo sapiens) (UniProt O95398); assay: Confirmatory qHTS for antagonist of cAMP-regulated guanine nucleotide exchange factor 3 (EPAC1) (AID 1645880); conditions: EPAC1 Rap1B-BODIPY-GDP exchange, fluorescence; activity, negative = inhibition: at 115 µM (top of the series); also: nearly all actives have a fitted effect of over 55% in size; also: potency is read from the fitted curve at half-maximal effect
# Chain of Rap guanine nucleotide exchange factor 3 (Homo sapiens) (O95398 whole entry, looked up): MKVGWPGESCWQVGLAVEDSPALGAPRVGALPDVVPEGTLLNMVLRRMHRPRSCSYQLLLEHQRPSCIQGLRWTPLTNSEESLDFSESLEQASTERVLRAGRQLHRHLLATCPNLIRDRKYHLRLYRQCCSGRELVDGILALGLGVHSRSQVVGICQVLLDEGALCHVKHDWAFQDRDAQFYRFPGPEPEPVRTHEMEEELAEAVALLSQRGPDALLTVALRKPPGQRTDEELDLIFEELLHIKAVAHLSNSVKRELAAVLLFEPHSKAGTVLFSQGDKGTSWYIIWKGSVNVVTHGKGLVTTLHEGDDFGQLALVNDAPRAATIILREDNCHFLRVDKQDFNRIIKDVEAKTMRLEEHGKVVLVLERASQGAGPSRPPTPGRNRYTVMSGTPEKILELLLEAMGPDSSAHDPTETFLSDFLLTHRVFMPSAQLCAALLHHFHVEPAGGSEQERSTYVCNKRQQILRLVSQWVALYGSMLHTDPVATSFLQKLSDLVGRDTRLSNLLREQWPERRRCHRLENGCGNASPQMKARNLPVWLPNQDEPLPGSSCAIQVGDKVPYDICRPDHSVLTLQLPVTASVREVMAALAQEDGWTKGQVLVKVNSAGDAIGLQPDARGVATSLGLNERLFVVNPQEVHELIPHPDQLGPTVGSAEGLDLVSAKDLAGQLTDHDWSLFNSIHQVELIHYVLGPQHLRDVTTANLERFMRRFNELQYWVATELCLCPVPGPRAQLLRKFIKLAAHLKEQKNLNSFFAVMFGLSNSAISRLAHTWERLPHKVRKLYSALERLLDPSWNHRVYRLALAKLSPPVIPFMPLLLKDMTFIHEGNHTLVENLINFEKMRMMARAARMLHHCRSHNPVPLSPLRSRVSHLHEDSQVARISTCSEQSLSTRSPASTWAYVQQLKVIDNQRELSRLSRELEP
# Outline: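 Released BODIPY-GDP fluoresces less than Rap1-bound BODIPY-GDP; the signal is followed at 480/540 nm at 5-min intervals over 30 min, after 5 min at room temperature. Reactions contain 100 nM EPAC1, 250 nM RAP1B-BODIPY-GDP and 50 uM GDP; results are normalized to ATA and DMSO.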
# [2] = target: Rap guanine nucleotide exchange factor 3 (Homo sapiens) (UniProt O95398); assay: Confirmatory qHTS for agonist of cAMP-regulated guanine nucleotide exchange factor 3 (EPAC1) (AID 1645881); also: nearly all actives have a fitted effect of over 75% in size; also: potency is read from the fitted curve at half-maximal effect;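 as to activation: EPAC1 catalysed release of BODIPY-GDP from Rap1B seen as fluorescence loss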
# [3] = target: Rap guanine nucleotide exchange factor 4 (Homo sapiens) (UniProt Q8WZA2); assay: Confirmatory qHTS for agonist of cAMP-regulated guanine nucleotide exchange factor 4 (EPAC2) (AID 1645884);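 also: nucleotide exchange releases bodipy-GDP from Rap1 and this lowers its fluorescence; nearly all actives have a fitted effect of over 65% in size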; also: potency is read from the fitted curve at half-maximal effect
# Chain of Rap guanine nucleotide exchange factor 4 (Homo sapiens) (Q8WZA2 whole entry, looked up): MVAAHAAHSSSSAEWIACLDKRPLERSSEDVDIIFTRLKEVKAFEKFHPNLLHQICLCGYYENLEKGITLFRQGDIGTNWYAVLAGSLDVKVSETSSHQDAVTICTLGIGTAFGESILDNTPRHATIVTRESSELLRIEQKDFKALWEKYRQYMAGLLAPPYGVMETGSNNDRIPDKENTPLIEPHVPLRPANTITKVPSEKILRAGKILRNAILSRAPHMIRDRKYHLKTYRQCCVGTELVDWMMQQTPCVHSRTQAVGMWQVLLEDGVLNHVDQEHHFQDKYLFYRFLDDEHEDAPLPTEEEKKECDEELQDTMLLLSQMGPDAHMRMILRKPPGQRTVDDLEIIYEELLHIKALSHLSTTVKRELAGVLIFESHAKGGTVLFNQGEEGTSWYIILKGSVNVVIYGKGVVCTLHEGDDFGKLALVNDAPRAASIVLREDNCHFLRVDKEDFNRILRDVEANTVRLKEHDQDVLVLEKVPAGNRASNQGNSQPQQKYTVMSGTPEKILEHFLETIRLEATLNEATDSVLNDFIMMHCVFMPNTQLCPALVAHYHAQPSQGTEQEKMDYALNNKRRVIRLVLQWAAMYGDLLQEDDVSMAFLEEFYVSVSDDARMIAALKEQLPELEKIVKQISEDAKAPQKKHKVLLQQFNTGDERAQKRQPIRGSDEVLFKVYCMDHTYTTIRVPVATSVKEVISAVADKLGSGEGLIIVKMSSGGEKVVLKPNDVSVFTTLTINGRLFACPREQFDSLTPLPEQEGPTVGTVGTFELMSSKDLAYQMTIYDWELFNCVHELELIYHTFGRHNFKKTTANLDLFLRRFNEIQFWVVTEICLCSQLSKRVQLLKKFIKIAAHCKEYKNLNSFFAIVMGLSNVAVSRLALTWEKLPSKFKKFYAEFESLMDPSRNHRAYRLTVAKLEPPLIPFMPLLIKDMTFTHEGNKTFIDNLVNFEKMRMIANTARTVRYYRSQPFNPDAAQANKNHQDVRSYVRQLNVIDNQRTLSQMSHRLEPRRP
# [4] = target: Rap guanine nucleotide exchange factor 4 (Homo sapiens) (UniProt Q8WZA2); assay: Confirmatory qHTS for antagonist of cAMP-regulated guanine nucleotide exchange factor 4 (EPAC2) (AID 1645885); also: nearly all actives have a fitted effect of over 25% in size; also: potency is read from the fitted curve at half-maximal effect
# [5] = target: Rap guanine nucleotide exchange factor 3 (Homo sapiens) (UniProt O95398); assay: Counterscreen qHTS for agonist of cAMP-regulated guanine nucleotide exchange factor 3 (EPAC1) (AID 1645889); also: nearly all actives have a fitted effect of over 40% in size
# Outline: (§1)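 Rap1B-BODIPY-GDP 250 nM + GDP 50 uM; cpds 7-pt, final 9.74 nM–152 uM (activator mode) or from 7.32 nM upwards (inhibitor mode); RT; FI 480/540 nm at 5 and 30 min, then ± cAMP, reread.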
# [6] = target: Tumor susceptibility gene 101 protein (Homo sapiens) (UniProt Q99816); assay: qHTS Assay for Iinhibitors of HIV-1 Budding by Blocking the Interaction of PTAP/TSG101: Hit Validation (AID 651600); also: nearly all actives have a fitted effect of over 70% in size; also: potency is read from the fitted curve at half-maximal effect
# Chain of Tumor susceptibility gene 101 protein (Homo sapiens) (Q99816 whole entry, looked up, the tested form may be a part): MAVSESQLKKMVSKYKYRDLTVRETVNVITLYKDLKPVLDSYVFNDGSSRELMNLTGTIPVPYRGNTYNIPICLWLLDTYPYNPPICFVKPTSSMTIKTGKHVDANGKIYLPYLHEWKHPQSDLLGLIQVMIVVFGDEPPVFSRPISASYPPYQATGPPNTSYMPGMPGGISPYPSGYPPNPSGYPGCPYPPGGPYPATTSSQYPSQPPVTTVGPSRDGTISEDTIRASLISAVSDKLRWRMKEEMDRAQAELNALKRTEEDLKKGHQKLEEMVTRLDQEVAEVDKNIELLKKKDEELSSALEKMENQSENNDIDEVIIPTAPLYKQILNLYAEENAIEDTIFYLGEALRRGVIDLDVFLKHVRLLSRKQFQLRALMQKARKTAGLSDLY
# Outline: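 FITC-PTAP peptide (50 nM final) binding to Tsg101 binding domain (10 uM final) was measured by polarization after 20 min at r.t. with compounds, in 10 mM HEPES pH 7.5 buffer with 0.15 M NaCl and 0.01% Tween 20.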
# [7] = target: Rap guanine nucleotide exchange factor 3 (Homo sapiens) (UniProt O95398); assay: Counterscreen qHTS for antagonist of cAMP-regulated guanine nucleotide exchange factor 3 (EPAC1) (AID 1645888)
# Outline: as §1
# [8] = target: Phosphoglycerate kinase, glycosomal (Trypanosoma brucei brucei) (UniProt P07378); assay: qHTS for inhibitors of Phosphogylcerate Kinase: Hit Validation Screen (AID 686980); conditions: TbPGK coupled GAPDH assay, Kinase-Glo luminescence; also: potency is read from the fitted curve at half-maximal effect; nearly all actives have a fitted effect of over 65% in size
# Chain of Phosphoglycerate kinase, glycosomal (Trypanosoma brucei brucei) (P07378 whole entry, looked up): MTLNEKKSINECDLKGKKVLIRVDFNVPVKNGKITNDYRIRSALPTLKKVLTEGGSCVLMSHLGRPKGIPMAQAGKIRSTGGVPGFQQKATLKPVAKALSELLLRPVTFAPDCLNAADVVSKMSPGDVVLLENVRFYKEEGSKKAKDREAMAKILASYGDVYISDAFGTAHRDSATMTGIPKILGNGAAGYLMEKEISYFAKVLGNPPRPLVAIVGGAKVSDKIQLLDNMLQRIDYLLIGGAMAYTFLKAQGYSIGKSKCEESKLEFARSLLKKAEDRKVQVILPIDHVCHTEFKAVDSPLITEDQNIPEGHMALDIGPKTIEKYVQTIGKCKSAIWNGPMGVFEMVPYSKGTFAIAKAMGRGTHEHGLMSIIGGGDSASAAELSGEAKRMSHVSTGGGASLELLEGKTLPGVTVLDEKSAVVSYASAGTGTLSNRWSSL
# Outline: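 Recombinant glycosomal PGK reaction used 1,3-bisphosphoglycerate generated in-well by GAPDH (100nM final) in 100mM TEA pH 7.6, 5mM MgCl2, 0.01% Tween-20. After 60 minutes at room temperature, ATP was read by Kinase-Glo Plus luminescence end-point.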
# [9] = target: DNA polymerase iota (Homo sapiens) (UniProt Q9UNA4); assay: qHTS for Inhibitors of Polymerase Iota: Confirmatory Assay for Cherry-picked Compounds (AID 720496); conditions: Pol iota primer extension, TAMRA/BHQ fluorescence; also: potency is read from the fitted curve at half-maximal effect
# Chain of DNA polymerase iota (Homo sapiens) (Q9UNA4 whole entry, looked up): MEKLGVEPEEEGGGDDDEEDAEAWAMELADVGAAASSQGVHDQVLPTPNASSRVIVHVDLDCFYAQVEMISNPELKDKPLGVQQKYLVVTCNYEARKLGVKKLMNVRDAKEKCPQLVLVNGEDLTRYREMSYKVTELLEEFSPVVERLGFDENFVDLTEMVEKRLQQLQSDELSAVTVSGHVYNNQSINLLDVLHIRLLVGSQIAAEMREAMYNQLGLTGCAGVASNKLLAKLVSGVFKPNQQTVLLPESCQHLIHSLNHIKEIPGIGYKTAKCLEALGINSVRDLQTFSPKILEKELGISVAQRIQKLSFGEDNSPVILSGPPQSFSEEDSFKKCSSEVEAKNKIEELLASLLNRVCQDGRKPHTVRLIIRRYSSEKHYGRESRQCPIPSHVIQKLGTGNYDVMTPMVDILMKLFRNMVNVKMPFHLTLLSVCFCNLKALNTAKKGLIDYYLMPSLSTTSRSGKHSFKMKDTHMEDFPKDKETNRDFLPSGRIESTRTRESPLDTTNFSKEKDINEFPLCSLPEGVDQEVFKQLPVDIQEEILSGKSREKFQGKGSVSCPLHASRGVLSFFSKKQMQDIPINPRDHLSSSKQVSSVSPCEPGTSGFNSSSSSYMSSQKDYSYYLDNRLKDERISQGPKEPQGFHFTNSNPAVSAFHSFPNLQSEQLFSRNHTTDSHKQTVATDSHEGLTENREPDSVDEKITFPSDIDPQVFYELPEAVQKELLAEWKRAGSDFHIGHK
# Outline: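 10 nM Pol iota + cpd, 15 min RT; start w/ 50 nM (final) TAMRA reporter/BHQ-2 template primer substrate; ex 525/em 598 nm read at 0 and 10 min kinetic.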
# [10] = target: Flap endonuclease 1 (Homo sapiens) (UniProt P39748); assay: qHTS Assay for the Inhibitors of FEN1: Confirmatory Assay for Cherry-picked Compounds (AID 720498); conditions: FEN1 flap cleavage, TAMRA/BHQ2 fluorogenic DNA substrate; also: potency is read from the fitted curve at half-maximal effect; nearly all actives have a fitted effect of over 60% in size
# Chain of Flap endonuclease 1 (Homo sapiens) (P39748 whole entry, looked up): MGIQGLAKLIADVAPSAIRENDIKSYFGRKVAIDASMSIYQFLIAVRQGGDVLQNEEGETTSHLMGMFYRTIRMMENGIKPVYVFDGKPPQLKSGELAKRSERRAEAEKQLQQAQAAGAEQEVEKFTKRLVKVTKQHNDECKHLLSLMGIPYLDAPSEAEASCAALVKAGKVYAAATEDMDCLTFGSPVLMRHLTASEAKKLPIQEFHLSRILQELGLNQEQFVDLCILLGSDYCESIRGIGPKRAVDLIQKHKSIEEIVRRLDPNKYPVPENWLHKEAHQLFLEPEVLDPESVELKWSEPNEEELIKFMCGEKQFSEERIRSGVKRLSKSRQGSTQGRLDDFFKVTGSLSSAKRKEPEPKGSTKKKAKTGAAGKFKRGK
# Outline: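 Human FEN1 (10 nM reagent) was preincubated with compounds for 15 min at room temperature, then 50 nM final double-flap DNA substrate (5'-TAMRA flap, BHQ-2 quencher strand) was added. Fluorescence (ex 525/em 598 nm) was read at 0 and 15 min.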
# [11] = target: DNA polymerase eta (Homo sapiens) (UniProt Q9Y253); assay: qHTS for Inhibitors of Polymerase Eta: Confirmatory Assay for Cherry-picked Compounds (AID 720502); conditions: Pol eta primer extension, TAMRA/BHQ fluorescence, 10 min; also: potency is read from the fitted curve at half-maximal effect
# Chain of DNA polymerase eta (Homo sapiens) (Q9Y253 whole entry, looked up): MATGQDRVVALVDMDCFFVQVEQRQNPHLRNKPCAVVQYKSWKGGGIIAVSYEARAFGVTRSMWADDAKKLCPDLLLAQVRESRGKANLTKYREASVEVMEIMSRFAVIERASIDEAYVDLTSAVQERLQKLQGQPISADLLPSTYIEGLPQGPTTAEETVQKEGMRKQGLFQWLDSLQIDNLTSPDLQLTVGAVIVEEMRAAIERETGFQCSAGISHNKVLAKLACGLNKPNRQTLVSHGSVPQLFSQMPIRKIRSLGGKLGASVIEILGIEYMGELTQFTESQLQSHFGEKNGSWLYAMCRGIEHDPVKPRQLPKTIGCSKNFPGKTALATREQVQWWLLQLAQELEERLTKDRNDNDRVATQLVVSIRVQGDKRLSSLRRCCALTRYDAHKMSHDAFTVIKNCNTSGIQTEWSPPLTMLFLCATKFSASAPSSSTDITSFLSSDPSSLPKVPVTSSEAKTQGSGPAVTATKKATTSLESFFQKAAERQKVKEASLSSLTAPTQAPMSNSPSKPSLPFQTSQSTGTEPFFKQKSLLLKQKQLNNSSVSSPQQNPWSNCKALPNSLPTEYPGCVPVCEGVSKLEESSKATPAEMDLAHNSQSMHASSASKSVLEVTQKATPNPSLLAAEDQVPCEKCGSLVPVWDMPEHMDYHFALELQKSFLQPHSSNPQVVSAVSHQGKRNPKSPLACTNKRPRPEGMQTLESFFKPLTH
# Outline: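 10 nM Pol eta + cpd, 15 min RT; start w/ 50 nM final primer/TAMRA-reporter/BHQ-2-template substrate; kinetic read 0 and 10 min, ex 525/em 598 nm. Buffer-only wells = negative control.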
compound,measurement,setting,value
CCc1ccc([C@@H]2CC=C(C(=O)O)[C@H](c3ccc(C(C)(C)C)cc3)N2S(=O)(=O)c2ccc(C)cc2)cc1,Potency,[1],37.9 µM (active)
same,Potency,[2],inactive
same,Potency,[3],inactive
same,Potency,[4],37.9 µM (active)
same,Potency,[5],inactive
Cc1ccc(C(=O)NN2C(=O)/C(=C/c3cn(C)c4ccccc34)SC2=S)cc1,Potency,[6],14.6 µM (active)
same,Potency,[1],inactive
same,Potency,[2],inactive
same,Potency,[3],inactive
same,Potency,[4],inactive
same,Potency,[7],inactive
O=C(CSc1nnnn1-c1ccccc1)Nc1ccc(Cl)cn1,Potency,[1],inactive
same,Potency,[2],inactive
same,Potency,[3],inactive
same,Potency,[4],inactive
same,Potency,[5],inactive
CCOc1ccc(CNC(=O)c2ccccc2NC(=O)c2nsc3ccccc23)cc1,Potency,[1],inactive
same,Potency,[2],inactive
same,Potency,[3],inactive
same,outcome,[4],inactive [at 12.7 µM]
same,Potency,[5],inactive
CCOc1ccc(NC(=O)c2ccc(NC(=O)COC(=O)c3ccc(NC(=O)CC#N)cc3)cc2)cc1,Potency,[8],8.19 µM (active)
same,Potency,[9],4.74 µM (active)
same,Potency,[10],67.5 µM (active)
same,Potency,[11],75.7 µM (active)
same,Potency,[1],inactive
same,Potency,[2],inactive
same,Potency,[3],inactive
same,Potency,[4],inactive
same,Potency,[7],inactive
COc1cc(CN2CCN(C(=O)CC(C)C)CC2)c([N+](=O)[O-])cc1OC,Potency,[1],inactive
same,Potency,[2],inactive
same,activation,[3],"2.13% [at 17.1 µM, percent relative to cAMP agonist control]"
same,Potency,[4],inactive
same,activation,[5],8.51% [at 30.8 µM]
Cc1cc(/C=C2\SC(=S)NC2=O)cc(C)c1O,Potency,[1],33.8 µM (active)
same,Potency,[2],inactive
same,Potency,[3],inactive
same,Potency,[4],0.675 µM (active)
same,Potency,[5],inactive
CN(C)c1ccc(/C=C(\C#N)C(=O)Nc2nc3c(s2)CCN(Cc2ccccc2)C3)cc1,Potency,[6],inactive
same,Potency,[1],inactive
same,Potency,[2],100 µM (active)
same,Potency,[3],100 µM (active)
same,Potency,[4],inactive
same,Potency,[7],inactive
COc1cccc(CC(=NO)c2cccc(OC)c2)c1,Potency,[1],inactive
same,Potency,[2],inactive
same,activation,[3],"4.78% [at 17.1 µM, percent relative to cAMP agonist control]"
same,Potency,[4],inactive
same,activation,[5],2.23% [at 30.8 µM]
COc1ccc(C2CCc3cc4c(cc3C2=NO)OCO4)cc1OC (configuration not stated),Potency,[1],inactive
same,Potency,[2],inactive
same,activation,[3],"6.77% [at 17.1 µM, percent relative to cAMP agonist control]"
same,Potency,[4],inactive
same,activation,[5],14.5% [at 30.8 µM]
CC(=O)Nc1cccc(/C(C)=N/Nc2ccc(S(=O)(=O)Nc3ccccc3C(=O)O)cc2[N+](=O)[O-])c1,Potency,[1],21.3 µM (active)
same,Potency,[2],inactive
same,Potency,[3],inactive
same,Potency,[4],inactive
same,Potency,[5],inactive
N#C/C(=C\c1ccccn1)c1nc2ccccc2s1,Potency,[6],inactive
same,Potency,[1],19 µM (active)
same,Potency,[2],inactive
same,Potency,[3],inactive
same,Potency,[4],inactive
same,Potency,[7],inactive
COC(=O)CSc1ncnc2scc(-c3ccccc3)c12,Potency,[1],inactive
same,Potency,[2],inactive
same,activation,[3],"-0.952% [at 17.1 µM, percent relative to cAMP agonist control]"
same,Potency,[4],inactive
same,activation,[5],5.38% [at 30.8 µM]
